Experimental data published in PubChem BioAssay (EPA / NIEHS).
Activity calls are given as the source filed them. The calls were made as follows: active = hit-call score of the fitted dose curve at least 0.9, where 1 is the maximum; inactive = score below 0.9.

Legend:
Details in all cases: mRNA level, 48 h; actives raise or lower the signal
[1] = read-out: Pro-epidermal growth factor (Homo sapiens) (UniProt P01133); test: LTEA_HepaRG_EGF: Life Technologies and Expression Analysis (LTEA) Assay for Epidermal growth factor (EGF) using HepaRG (AID 2283489)
Summary of the method: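 EGF expression changes in human HepaRG cells are scored by bidirectional fitting relative to 0.5% DMSO controls. Chemicals are tested at eight half-log concentrations up to 100 uM for 48 h in serum-free induction medium.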

[2] = read-out: Early growth response protein 1 (EGR1) transcription factor, EGR1 (gene 1958); test: LTEA_HepaRG_EGR1: Life Technologies and Expression Analysis (LTEA) Assay for Early growth response protein 1 (EGR1) transcription factor using HepaRG (AID 2283490)
Summary of the method: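 EGR1 transcript levels quantified by qRT-PCR (Fluidigm arrays) against three housekeeping genes after 48 h chemical exposure of HepaRG cells. Eight-point half-log series topping at 100 uM, 0.5% DMSO vehicle, analyzed for gain or loss.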

[3] = read-out: Ezrin (EZR), EZR (gene 7430); test: LTEA_HepaRG_EZR: Life Technologies and Expression Analysis (LTEA) Assay for Ezrin (EZR) using HepaRG (AID 2283491)
Summary of the method: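 Differentiated human HepaRG cells, 48 h after plating, were exposed in serum-free induction medium for 48 hours to eight half-log concentrations up to 100 uM in 0.5% DMSO. EZR mRNA was measured by TaqMan qRT-PCR, normalized to ACTB, GAPDH and POLR2A, and fitted bidirectionally against DMSO.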

[4] = read-out: Cytochrome P450 3A7 (Homo sapiens) (UniProt P24462); test: LTEA_HepaRG_CYP3A7: Life Technologies and Expression Analysis (LTEA) Assay for CYP3A7 using HepaRG (AID 2283492)
Summary of the method: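 Cells were thawed, plated, cultured 48 h, then treated for a further 48 h with chemicals (eight-point half-log series from 100 uM, 0.5% DMSO). RNA was isolated and CYP3A7 expression quantified by qRT-PCR normalised to ACTB, GAPDH and POLR2A.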

[5] = read-out: CYP3A5 (gene 1577); test: LTEA_HepaRG_CYP3A5: Life Technologies and Expression Analysis (LTEA) Assay for CYP3A5 using HepaRG (AID 2283493)
Summary of the method: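 Human HepaRG hepatic cells receive 48 h chemical treatment at eight concentrations (half-log steps from 100 uM) in 0.5% DMSO. Expression of CYP3A5 is quantified by Fluidigm qRT-PCR and normalized to three reference genes.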

[6] = read-out: Fatty Acid-Binding Protein 1 (FABP1), FABP1 (gene 2168); test: LTEA_HepaRG_FABP1: Life Technologies and Expression Analysis (LTEA) Assay for Fatty Acid-Binding Protein 1 (FABP1) using HepaRG (AID 2283494)
Summary of the method: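 FABP1 expression by TaqMan qRT-PCR, normalised to three housekeeping genes, in HepaRG cells after 48 h chemical treatment. Eight-point half-log series topping at 100 uM in 0.5% DMSO, duplicates; gain or loss fitted relative to vehicle.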

[7] = read-out: Cytochrome P450 7A1 (Homo sapiens) (UniProt P22680); test: LTEA_HepaRG_CYP7A1: Life Technologies and Expression Analysis (LTEA) Assay for Cytochrome P450 7A1 (CYP7A1) using HepaRG (AID 2283496)
Summary of the method: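 HepaRG, 48 h exposure, 8-pt half-log series from 100 uM, 0.5% DMSO vehicle, duplicates. Readout: TaqMan qRT-PCR mRNA vs three housekeeping genes; bidirectional curve fit against DMSO baseline.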

[8] = read-out: Glutathione S-Transferase (GSTA2), GSTA2 (gene 2939); test: LTEA_HepaRG_GSTA2: Life Technologies and Expression Analysis (LTEA) Assay for Glutathione S-Transferase (GSTA2) using HepaRG (AID 2283497)
Summary of the method: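 GSTA2 transcript levels came from Fluidigm TaqMan qRT-PCR normalized to three housekeeping genes, fitted in both directions against DMSO. HepaRG cultures received chemicals for 48 h in serum-free induction medium (0.5% DMSO), 8 half-log concentrations up to 100 uM, duplicate.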

[9] = read-out: Glutamate-cysteine ligase catalytic (GCLC), GCLC (gene 2729); test: LTEA_HepaRG_GCLC: Life Technologies and Expression Analysis (LTEA) Assay for Glutamate-cysteine ligase catalytic (GCLC) using HepaRG (AID 2283498)
Summary of the method: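 Expression by TaqMan qRT-PCR, normalized to three housekeeping genes (ACTB, GAPDH, POLR2A), with up- or down-regulation fitted against DMSO. HepaRG cells dosed in duplicate for 48 h with 8 half-log concentrations up to 100 uM, vehicle 0.5% DMSO.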

[10] = read-out: growth arrest and DNA damage 45 (GADD45G), GADD45G (gene 10912); test: LTEA_HepaRG_GADD45G: Life Technologies and Expression Analysis (LTEA) Assay for growth arrest and DNA damage 45 (GADD45G) using HepaRG (AID 2283499)
Summary of the method: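 Human hepatic HepaRG line treated 48 h with chemicals (eight concentrations, half-log steps from 100 uM); transcript induction or repression of GADD45G scored by qRT-PCR versus DMSO vehicle.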

[11] = read-out: Glutamate-cysteine ligase regulatory (GCLM), GCLM (gene 2730); test: LTEA_HepaRG_GCLM: Life Technologies and Expression Analysis (LTEA) Assay for Glutamate-cysteine ligase regulatory (GCLM) using HepaRG (AID 2283500)
Summary of the method: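 Endpoint is GCLM transcript level by qRT-PCR, normalized to three housekeeping genes, after 48 h chemical exposure of human HepaRG cells (0.5% DMSO vehicle, top 100 uM, half-log dilutions). Fitting was bidirectional relative to DMSO.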

[12] = read-out: Heat shock 70 kDa protein 1 (HSPA1A), gene 3303; test: LTEA_HepaRG_HSPA1A: Life Technologies and Expression Analysis (LTEA) Assay for Heat shock 70 kDa protein 1 (HSPA1A) using HepaRG (AID 2283502)
Summary of the method: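 Cells were plated and cultured for 48 h, then switched to serum-free induction medium. Chemicals were added at eight half-log concentrations up to 100 uM for 48 h. RNA was then isolated and HSPA1A measured by qRT-PCR with bidirectional curve fitting against DMSO.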

[13] = read-out: Hypoxia-inducible factor 1-alpha (Homo sapiens) (UniProt Q16665); test: LTEA_HepaRG_HIF1A: Life Technologies and Expression Analysis (LTEA) Assay for Hypoxia-inducible factor 1 (HIF1A) Trancription factor using HepaRG (AID 2283503)
Summary of the method: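 HIF1A transcript level read by qRT-PCR (ACTB, GAPDH, POLR2A normalization) after 48 h chemical exposure of HepaRG cultures. Eight half-log concentrations, top 100 uM, 0.5% DMSO vehicle, duplicates; bidirectional curve fit against DMSO baseline.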

[14] = read-out: 3-Hydroxy-3-Methylglutaryl-CoA Synthase 2 (HMGCS2), HMGCS2 (gene 3158); test: LTEA_HepaRG_HMGCS2: Life Technologies and Expression Analysis (LTEA) Assay for 3-Hydroxy-3-Methylglutaryl-CoA Synthase 2 (HMGCS2) using HepaRG (AID 2283504)
Summary of the method: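 Expression of HMGCS2 in human HepaRG liver cells is measured by qRT-PCR 48 h after dosing (highest 100 uM, half-log series, 0.5% DMSO). Values come from bidirectional concentration-response fitting with DMSO as baseline.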

[15] = read-out: HGF (gene 3082); test: LTEA_HepaRG_HGF: Life Technologies and Expression Analysis (LTEA) Assay for Hepatocyte Growth Facto (HGF) using HepaRG (AID 2283505)
Summary of the method: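 Gain or loss of HGF mRNA in human HepaRG liver cells after 48 h chemical exposure; eight concentrations up to 100 uM with 0.5% DMSO vehicle, quantified by TaqMan qRT-PCR.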

[16] = read-out: Insulin Like Growth Factor 1 (IGF1), IGF1 (gene 3479); test: LTEA_HepaRG_IGF1: Life Technologies and Expression Analysis (LTEA) Assay for Insulin Like Growth Factor 1 (IGF1) using HepaRG (AID 2283506)
Summary of the method: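 Cells are thawed, plated and cultured 48 h, then exposed in duplicate to chemical (highest 100 uM, half-log steps, 0.5% DMSO) for another 48 h. Total RNA is analysed by Fluidigm qRT-PCR for IGF1 expression relative to vehicle.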

[17] = read-out: Intercellular Adhesion Molecule 1 (ICAM1), ICAM1 (gene 3383); test: LTEA_HepaRG_ICAM1: Life Technologies and Expression Analysis (LTEA) Assay for Intercellular Adhesion Molecule 1 (ICAM1) using HepaRG (AID 2283507)
Summary of the method: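 Gain or loss of transcript in HepaRG hepatic cells is quantified by qRT-PCR after 48 h chemical exposure (up to 100 uM, half-log steps), with DMSO as baseline.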

[18] = read-out: Insulin-like growth factor-binding protein 1 (IGFBP1), IGFBP1 (gene 3484); test: LTEA_HepaRG_IGFBP1: Life Technologies and Expression Analysis (LTEA) Assay for Insulin-like growth factor-binding protein 1 (IGFBP1) using HepaRG (AID 2283508)
Summary of the method: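 mRNA induction or loss was quantified by qRT-PCR after 48 h chemical exposure of human HepaRG cells, with 0.5% DMSO as vehicle and baseline. Concentration-response over eight points up to 100 uM.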

[19] = read-out: Cytochrome P450 4A22 (Homo sapiens) (UniProt Q5TCH4); test: LTEA_HepaRG_CYP4A22: Life Technologies and Expression Analysis (LTEA) Assay for Cytochrome P450 4A22 (CYP4A22) using HepaRG (AID 2283495)
Summary of the method: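 Cryopreserved HepaRG cells, plated and cultured 48 h, then switched to serum-free induction medium and treated 48 h (duplicates, up to 100 uM, half-log steps, 0.5% DMSO). Expression change of CYP4A22 was fitted bidirectionally against vehicle.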

[20] = read-out: Glutathione S-transferase M3 (GSTM3), GSTM3 (gene 2947); test: LTEA_HepaRG_GSTM3: Life Technologies and Expression Analysis (LTEA) Assay for Glutathione S-transferase M3 (GSTM3) using HepaRG (AID 2283501)
Summary of the method: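 Changes in GSTM3 expression, an oxidative-stress marker, were scored by bidirectional curve fitting against 0.5% DMSO vehicle. Human HepaRG cultures received chemicals for 48 h in duplicate, highest concentration 100 uM with half-log dilutions.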

Sequence of Cytochrome P450 3A7 (Homo sapiens) (P24462 whole entry, looked up): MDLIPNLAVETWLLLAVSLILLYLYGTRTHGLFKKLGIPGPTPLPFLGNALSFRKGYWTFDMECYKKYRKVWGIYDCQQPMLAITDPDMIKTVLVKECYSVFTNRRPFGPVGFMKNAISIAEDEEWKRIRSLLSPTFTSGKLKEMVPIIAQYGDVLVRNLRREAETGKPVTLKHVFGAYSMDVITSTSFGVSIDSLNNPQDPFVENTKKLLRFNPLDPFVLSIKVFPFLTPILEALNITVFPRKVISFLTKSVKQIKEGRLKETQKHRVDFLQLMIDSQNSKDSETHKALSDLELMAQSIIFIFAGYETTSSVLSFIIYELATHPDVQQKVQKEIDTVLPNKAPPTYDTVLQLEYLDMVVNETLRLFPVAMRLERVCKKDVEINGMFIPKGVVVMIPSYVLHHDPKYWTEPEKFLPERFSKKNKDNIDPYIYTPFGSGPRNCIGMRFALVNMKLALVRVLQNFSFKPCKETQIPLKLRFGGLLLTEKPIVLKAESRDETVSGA
Sequence of Hypoxia-inducible factor 1-alpha (Homo sapiens) (Q16665 whole entry, looked up): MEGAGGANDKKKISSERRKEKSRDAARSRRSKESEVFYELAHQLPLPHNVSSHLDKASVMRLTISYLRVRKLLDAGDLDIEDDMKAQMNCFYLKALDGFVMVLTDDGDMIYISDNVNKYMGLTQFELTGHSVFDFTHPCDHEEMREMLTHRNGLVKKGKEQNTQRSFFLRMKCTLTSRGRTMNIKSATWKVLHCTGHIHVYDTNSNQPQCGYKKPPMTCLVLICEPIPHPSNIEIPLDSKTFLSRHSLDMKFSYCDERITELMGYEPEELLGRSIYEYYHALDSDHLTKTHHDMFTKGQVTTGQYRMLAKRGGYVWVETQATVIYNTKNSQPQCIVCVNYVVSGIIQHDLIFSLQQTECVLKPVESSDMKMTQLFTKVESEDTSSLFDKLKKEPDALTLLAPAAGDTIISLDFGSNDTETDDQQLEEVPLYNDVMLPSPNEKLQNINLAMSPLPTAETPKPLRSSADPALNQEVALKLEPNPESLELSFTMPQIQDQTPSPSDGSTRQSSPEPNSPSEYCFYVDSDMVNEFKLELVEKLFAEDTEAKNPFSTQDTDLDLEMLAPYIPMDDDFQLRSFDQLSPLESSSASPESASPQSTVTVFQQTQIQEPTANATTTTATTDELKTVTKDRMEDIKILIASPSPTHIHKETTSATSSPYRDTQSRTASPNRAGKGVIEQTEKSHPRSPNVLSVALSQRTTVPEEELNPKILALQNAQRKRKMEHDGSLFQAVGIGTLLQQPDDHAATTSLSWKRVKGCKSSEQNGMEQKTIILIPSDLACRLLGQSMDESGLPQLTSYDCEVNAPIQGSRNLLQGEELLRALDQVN

## CN/C(=N\[N+](=O)[O-])NCc1cnc(Cl)s1
[1]
  outcome: inactive
[2]
  outcome: inactive
[3]
  outcome: inactive
[4]
  outcome: inactive
[5]
  outcome: inactive
[6]
  AC50: 33.4 µM (active)
[7]
  AC50: 50 µM (active)
[8]
  outcome: inactive
[9]
  outcome: inactive
[10]
  outcome: inactive
[11]
  outcome: inactive
[12]
  outcome: inactive
[13]
  outcome: inactive
[14]
  outcome: inactive
[15]
  outcome: inactive
[16]
  outcome: inactive
[17]
  outcome: inactive
[18]
  outcome: inactive

## CC(C)Oc1cccc(NC(=O)c2ccccc2C(F)(F)F)c1
[1]
  outcome: inactive
[2]
  outcome: inactive
[3]
  outcome: inactive
[4]
  outcome: inactive
[5]
  outcome: inactive
[6]
  outcome: inactive
[7]
  outcome: inactive
[8]
  AC50: 50 µM (active)
[9]
  outcome: inactive
[10]
  outcome: inactive
[11]
  outcome: inactive
[12]
  outcome: inactive
[13]
  outcome: inactive
[14]
  outcome: inactive
[15]
  outcome: inactive
[16]
  AC50: 80.9 µM (active)
[17]
  outcome: inactive
[18]
  outcome: inactive

## CCCCC(C#N)(Cn1cncn1)c1ccc(Cl)cc1 (configuration not stated)
[1]
  outcome: inactive
[2]
  outcome: inactive
[3]
  outcome: inactive
[4]
  AC50: 3.89 µM (active)
[5]
  outcome: inactive
[6]
  AC50: 13.1 µM (active)
[19]
  AC50: 51.8 µM (active)
[7]
  outcome: inactive
[8]
  outcome: inactive
[9]
  outcome: inactive
[10]
  AC50: 11.7 µM (active)
[20]
  outcome: inactive
[12]
  outcome: inactive
[13]
  outcome: inactive
[14]
  AC50: 78.1 µM (active)
[15]
  outcome: inactive
[16]
  AC50: 68.7 µM (active)
[17]
  outcome: inactive
[18]
  outcome: inactive

## O=P(O)(O)CCCl
[1]
  outcome: inactive
[2]
  outcome: inactive
[3]
  outcome: inactive
[4]
  outcome: inactive
[5]
  outcome: inactive
[6]
  outcome: inactive
[19]
  outcome: inactive
[7]
  outcome: inactive
[8]
  outcome: inactive
[10]
  outcome: inactive
[12]
  outcome: inactive
[13]
  outcome: inactive
[14]
  outcome: inactive
[15]
  outcome: inactive
[16]
  outcome: inactive
[17]
  outcome: inactive
[18]
  outcome: inactive

## COC(=O)N(C(=O)N1CO[C@@]2(C(=O)OC)Cc3cc(Cl)ccc3C2=N1)c1ccc(OC(F)(F)F)cc1
[1]
  outcome: inactive
[2]
  outcome: inactive
[3]
  outcome: inactive
[4]
  AC50: 73.1 µM (active)
[5]
  outcome: inactive
[6]
  AC50: 40 µM (active)
[19]
  AC50: 28.9 µM (active)
[7]
  AC50: 31.8 µM (active)
[8]
  AC50: 51.3 µM (active)
[10]
  outcome: inactive
[11]
  outcome: inactive
[12]
  outcome: inactive
[13]
  outcome: inactive
[14]
  AC50: 40 µM (active)
[15]
  outcome: inactive
[16]
  AC50: 4.25 µM (active)
[17]
  outcome: inactive
[18]
  AC50: 40 µM (active)

## COCc1cnc(C2=NC(C)(C(C)C)C(=O)N2)c(C(=O)O)c1 (configuration not stated)
[1]
  outcome: inactive
[2]
  outcome: inactive
[3]
  outcome: inactive
[4]
  outcome: inactive
[5]
  outcome: inactive
[6]
  outcome: inactive
[19]
  outcome: inactive
[7]
  outcome: inactive
[8]
  outcome: inactive
[9]
  outcome: inactive
[10]
  outcome: inactive
[20]
  outcome: inactive
[12]
  outcome: inactive
[13]
  outcome: inactive
[14]
  outcome: inactive
[15]
  outcome: inactive
[16]
  outcome: inactive
[17]
  outcome: inactive
[18]
  outcome: inactive

## O=C(Nc1ccccc1-c1ccc(Cl)cc1)c1cccnc1Cl
[1]
  outcome: inactive
[2]
  outcome: inactive
[3]
  outcome: inactive
[4]
  outcome: inactive
[5]
  outcome: inactive
[6]
  AC50: 33.9 µM (active)
[19]
  outcome: inactive
[7]
  AC50: 17 µM (active)
[8]
  outcome: inactive
[10]
  outcome: inactive
[20]
  outcome: inactive
[12]
  outcome: inactive
[13]
  outcome: inactive
[14]
  AC50: 52.5 µM (active)
[15]
  outcome: inactive
[16]
  AC50: 52.5 µM (active)
[17]
  outcome: inactive
[18]
  outcome: inactive
